PubChem BioAssay (NCATS)
Inconclusive results are not listed. Values without a mark were called inactive. Activity calls are given as the source filed them. The call rests on the fitted dose curve; in most records, active means well fitted inhibition curve with a large enough effect; inconclusive means small, poorly fitted or top-dose-only effect; inactive means flat fitted curve, though single readings scatter.

Test: Primary qHTS for inhibitors of nuclear receptor binding SET domain protein 2 (NSD2) in an isogenic RCH-ACV NSD2 p.E1099K mutant (9B) (AID 1645876); further: nearly all actives have a fitted effect of over 70% in size
Conditions: RCH-ACV (leukaemia line) NSD2 E1099K (9B) viability, CellTiter-Glo, 72 h; series mostly up to 44.9 µM; activity change, negative = viability loss: at the top concentration
On the % scale 0 is the no-effect control and ±100 the full control effect.

Row | SMILES | outcome | activity change, negative = viability loss
1 | CC1=CC(=O)CC(C)(C)[C@@]1(O)/C=C/C(C)O[C@@H]1O[C@H](CO)[C@@H](O)[C@H](O)[C@H]1O (some centres not stated) | inactive [at 17.3 µM] | 
2 | CC1(C)CC[C@]2(C(=O)O[C@@H]3O[C@H](CO[C@@H]4O[C@H](CO)[C@@H](O)[C@H](O)[C@H]4O)[C@@H](O)[C@H](O[C@@H]4O[C@H](CO)[C@@H](O)[C@H](O)[C@H]4O)[C@H]3O)CC[C@]3(C)C(=CCC4[C@@]5(C)CC[C@H](O[C@@H]6OC[C@@H](O)[C@H](O)[C@H]6O)[C@@](C)(C(=O)O)C5CC[C@]43C)[C@@H]2C1 (some centres not stated) |  | 0.102% [at 9.23 µM]
3 | C=C1C[C@H](O)[C@@H](O)[C@@]2(C)C1[C@@H](O)[C@H]1OC(=O)C3[C@@H](C)[C@@H](O)[C@H](O)C2[C@]31C (some centres not stated) |  | -2.39%
4 | C=C1CCC2(OC1)OC1CC3C4CC=C5CC(O)CC(O[C@@H]6OC[C@H](OC(=O)C(O)C(C)CC)[C@H](O)[C@H]6O[C@@H]6O[C@@H](C)[C@H](O)[C@@H](O)[C@H]6O)C5(C)C4CCC3(C)C1C2C (some centres not stated) |  | -3.21% [at 9.23 µM]
5 | CC1=C2C(=O)C=C(CO[C@@H]3O[C@H](CO)[C@@H](O)[C@H](O)[C@H]3O)[C@@H]2[C@H]2OC(=O)[C@H](C)[C@@H]2[C@@H](O)C1 |  | -1.31% [at 17.3 µM]
6 | COc1cc(C(=O)OCC2=CCC3C(C(=O)O)=COC(O[C@@H]4O[C@H](CO)[C@@H](O)[C@H](O)[C@H]4O)C23)ccc1O (some centres not stated) | inactive [at 17.3 µM] | 
7 | COc1cc(C(=O)OC[C@@]2(O)CO[C@@H](O[C@H]3[C@H](Oc4ccc(O)cc4)O[C@H](CO)[C@@H](O)[C@@H]3O)[C@@H]2O)cc(OC)c1O |  | -13.5% [at 17.3 µM]
